A short description of assay [1]: qHTS RealTime-Glo MT Cell Viability Assay in HepG2 cells - 40 hour (AID 1224870). Note: nearly all actives have a fitted effect of over 50% in size. Note: potency is the fitted concentration of half-maximal effect. Put shortly: (§1)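 HepG2 cells (600/well) mixed with RealTime-Glo MT reagent, settled 5 h at 37 C/5% CO2 before compound addition. Nonlytic NanoLuc luminescence from viable-cell prosubstrate reduction read repeatedly during 40 h treatment at 37 C.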
(In qHTS, concentration-response curves come from the screen itself.)

Assay [2] is described as follows: qHTS RealTime-Glo MT Cell Viability Assay in HEK293 cells - 16 hour (AID 1224872). Note: top concentration of the series differs between compounds; nearly all actives have a fitted effect of over 50% in size. Put shortly: (§2)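 Reads taken at 0, 8, 16, 24, 32 and 40 h from the same wells. HEK293 cells (600/well) carried RealTime-Glo reagents from seeding, with compound added after a 5 h settle at 37 C.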
The nature of assay [3]: qHTS RealTime-Glo MT Cell Viability Assay in HepG2 cells - 8 hour (AID 1224873). Note: nearly all actives have a fitted effect of over 55% in size. Note: potency is the fitted concentration of half-maximal effect. Put shortly:
as §1

A short description of assay [4]: qHTS RealTime-Glo MT Cell Viability Assay in HEK293 cells - 40 hour (AID 1224874). Note: nearly all actives have a fitted effect of over 50% in size. Note: potency is the fitted concentration of half-maximal effect. As to conditions: RealTime-Glo luminescence; max response: stronger effect = lower value. A digest of the protocol:
(§3)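 HEK293 + NanoLuc + prosubstrate, 600 cells/well; 5 h, 37 C/5% CO2; compound 23 nL in DMSO by pintool; 37 C; luminescence read at 0, 8, 16, 24, 32 and 40 h time points.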

Assay [5] can be described thus: A CellTox Green Cytotoxicity Assay to monitor cytotoxicity in HEK293 cells - 24 hour (AID 1224875). Note: nearly all actives have a fitted effect of over 45% in size. Note: potency is the fitted concentration of half-maximal effect. Put shortly: (§4)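 Tox21 screen in HEK293: membrane-impermeant cyanine dye fluoresces on binding dead-cell DNA; compound pinned 5 h post-seeding, plates held at 37 C, signal read repeatedly through 40 h.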
A short description of assay [6]: A CellTox Green Cytotoxicity Assay to monitor cytotoxicity in HepG2 cells - 16 hour (AID 1224876). Note: nearly all actives have a fitted effect of over 45% in size. Note: potency is the fitted concentration of half-maximal effect. Put shortly:
(§5)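 Measurements at 0, 8, 16, 24, 32 and 40 h of treatment captured CellTox Green fluorescence in HepG2 cells that had been co-plated with reagent and preincubated 5 h at 37 C/5% CO2.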

The nature of assay [7]: qHTS RealTime-Glo MT Cell Viability Assay in HepG2 cells - 32 hour (AID 1224877). Note: nearly all actives have a fitted effect of over 55% in size. Note: potency is the fitted concentration of half-maximal effect. Put shortly: (§6)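 HepG2 suspension premixed with RealTime-Glo reagents is plated at 600 cells per well and left 5 h at 37 C/5% CO2. Compounds in DMSO then go in, and bioluminescence reflecting viable cell number is recorded over 40 h.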
Assay [8] in a line: A CellTox Green Cytotoxicity Assay to monitor cytotoxicity in HepG2 cells - 24 hour (AID 1224878). Note: nearly all actives have a fitted effect of over 45% in size. Note: potency is the fitted concentration of half-maximal effect. A digest of the protocol:
as §5

Assay [9] in a line: A CellTox Green Cytotoxicity Assay to monitor cytotoxicity in HepG2 cells - 40 hour (AID 1224879). Note: nearly all actives have a fitted effect of over 40% in size. Note: potency is the fitted concentration of half-maximal effect. Put shortly:
as §5

The nature of assay [10]: qHTS RealTime-Glo MT Cell Viability Assay in HEK293 cells - 0 hour (AID 1224880). Note: top concentration of the series differs between compounds; nearly all actives have a fitted effect of over 45% in size. A digest of the protocol: as §3
Assay [11] is described as follows: A CellTox Green Cytotoxicity Assay to monitor cytotoxicity in HepG2 cells - 0 hour (AID 1224882). Note: nearly all actives have a fitted effect of over 35% in size. Note: potency is the fitted concentration of half-maximal effect. Put shortly:
as §5

Assay [12] can be described thus: A CellTox Green Cytotoxicity Assay to monitor cytotoxicity in HepG2 cells - 32 hour (AID 1224883). Note: nearly all actives have a fitted effect of over 50% in size. Note: potency is the fitted concentration of half-maximal effect. A digest of the protocol:
as §5

Assay [13] is described as follows: qHTS RealTime-Glo MT Cell Viability Assay in HepG2 cells - 16 hour (AID 1224885). Note: nearly all actives have a fitted effect of over 50% in size. Note: potency is the fitted concentration of half-maximal effect. A digest of the protocol: as §6
A short description of assay [14]: qHTS RealTime-Glo MT Cell Viability Assay in HEK293 cells - 24 hour (AID 1224886). Note: nearly all actives have a fitted effect of over 50% in size. Note: potency is the fitted concentration of half-maximal effect. Put shortly: as §2
The nature of assay [15]: qHTS RealTime-Glo MT Cell Viability Assay in HEK293 cells - 8 hour (AID 1224887). Note: nearly all actives have a fitted effect of over 50% in size. Note: potency is the fitted concentration of half-maximal effect. Put shortly:
as §3

Assay [16] is described as follows: qHTS RealTime-Glo MT Cell Viability Assay in HepG2 cells - 0 hour (AID 1224889). Note: nearly all actives have a fitted effect of over 50% in size. A digest of the protocol: as §6
Assay [17] is described as follows: A CellTox Green Cytotoxicity Assay to monitor cytotoxicity in HEK293 cells - 40 hour (AID 1224871). Note: nearly all actives have a fitted effect of over 45% in size. Note: potency is the fitted concentration of half-maximal effect. A digest of the protocol:
as §4

Assay [18] in a line: A CellTox Green Cytotoxicity Assay to monitor cytotoxicity in HEK293 cells - 16 hour (AID 1224888). Note: nearly all actives have a fitted effect of over 35% in size. Put shortly: as §4
Assay [19] can be described thus: A CellTox Green Cytotoxicity Assay to monitor cytotoxicity in HEK293 cells - 8 hour (AID 1224884). Note: nearly all actives have a fitted effect of over 35% in size. Note: potency is the fitted concentration of half-maximal effect. Put shortly:
as §4

Assay [20] can be described thus: A CellTox Green Cytotoxicity Assay to monitor cytotoxicity in HEK293 cells - 32 hour (AID 1224881). Note: nearly all actives have a fitted effect of over 40% in size. Note: potency is the fitted concentration of half-maximal effect. Put shortly: as §4

Several values for one entry are separate records, joined by “and”; a condition that tells them apart may be missing. Equal entries are not always repeated. Records with an inconclusive call do not appear. Where a structure was tested more than once in an assay, its records may differ in their call. Activity calls are given as the source filed them. Calls come from the whole dose curve; as a rule, active = well fitted curve in the direction sought with a large enough effect in the repeat runs; inconclusive = weak or mixed curves; inactive = no such curve, though single readings can be large; an effect the other way counts as inactive or inconclusive.
% is set by controls: 0 for no effect and ±100 for the full control effect.

As to `O=c1cc(-c2ccccc2)oc2ccc3ccccc3c12`, the Potency result in assay [1], in [2], in assay [3], in assay [5], in assay [7] and in [10] was “inactive” throughout. Further, the Potency result in assay [11], in assay [13], in assay [14], in [15] and in [16] was “inactive” in each case. Moreover, in assay [4], the max response was -4.42% (inactive). For the same compound, the Potency in assay [6] was 24.5 µM (active); in assay [8] it was 24.5 µM (active); in assay [9], 17.4 µM (active); in assay [12], 21.9 µM (active).
As to `CC(C)C[C@H](NC(=O)[C@H](CCc1ccccc1)NC(=O)CN1CCOCC1)C(=O)N[C@@H](Cc1ccccc1)C(=O)N[C@@H](CC(C)C)C(=O)[C@@]1(C)CO1`, the Potency was 23.9 nM (active) in assay [1]; 0.0756 µM (active) in [17]; 0.0268 µM (active) in assay [4]; 10.7 µM (active) in [6]; 26.8 nM (active) in [7]; 0.268 µM (active) in assay [8]. Further, the figures for the Potency in assay [12] and in assay [14] were 0.0239 µM (active) and 67.4 nM (active), respectively. Further, the Potency entry in assay [3], in assay [5], in assay [10], in assay [11], in assay [15] and in [18] was “inactive” throughout. The Potency entry in assay [16] is “inactive”.
For `CCOc1cccc(-n2cc(C(=O)N3CCN(c4cc(C(=O)O)c5ccccc5c4)CC3)nc2-c2ccc(C)cc2)c1`, the Potency result in [1], in [17], in [5], in assay [6], in assay [7] and in assay [8] was “inactive” throughout. The Potency result in assay [9], in assay [11], in assay [12], in assay [19], in assay [13] and in assay [14] was “inactive” each time. Also, the Potency result in [18] and in assay [16] was “inactive” throughout. Besides, the max response in assay [4] was 7.68% (inactive).
Consider `CCC=CC#N`, for which the Potency entry in assay [1], in assay [17], in [3], in assay [5], in assay [6] and in assay [8] was “inactive” throughout. The Potency result in assay [9], in [10], in assay [20], in assay [11], in assay [12] and in [19] was “inactive” each time. The Potency result in assay [13], in [14], in assay [15], in [18] and in [16] was “inactive” throughout. Further, the max response in assay [4] is 10.8% (inactive).
With `Cc1ccc2c(Br)cc(Br)c(O)c2n1`, the Potency entry in [1], in assay [2], in assay [3], in assay [5], in assay [6] and in assay [7] was “inactive” throughout. In addition, the Potency entry in assay [8], in [10], in assay [11], in [12], in [19] and in assay [13] was “inactive” in each case. The Potency result in assay [15], in [18] and in assay [16] was “inactive” throughout. For the same compound, the Potency in assay [4] was 5.35 µM (active).
Turning to `CCCCN1CCCC1C(=O)Nc1c(C)cc(C)cc1C` (centres undefined), the Potency entry in [1], in assay [3], in assay [7], in [10], in assay [13] and in assay [15] was “inactive” in each case. The Potency result in assay [16] was “inactive”. The Potency is 16.9 µM (active) in assay [17]; 15.1 µM (active) in [5]; 16.9 µM (active) in [20]; 23.9 µM (active) in assay [11]; 15.1 µM (active) in assay [19].
Consider `C[C@]12CC[C@@H]3c4ccc(O)cc4CC[C@H]3[C@@H]1CC[C@@H]2OC(=O)CCC1CCCC1`, for which the Potency entry in [1], in [10], in assay [11], in assay [19] and in assay [16] was “inactive” in each case. The Potency in assay [17] was 54.9 µM (active); in [3], 49 µM (active) and inactive; in assay [4], 43.6 µM (active); in assay [5], 54.9 µM (active); in assay [6] it was 49 µM (active) and 19 µM (active); in assay [7], 54.9 µM (active) and inactive. Further, the Potency in [9] is 54.9 µM (active) and 26.8 µM (active); in assay [20], 54.9 µM (active); in assay [12], 49 µM (active) and 23.9 µM (active); in [13] it was 49 µM (active) and inactive; in assay [14], 43.6 µM (active) and inactive; in [15], 49 µM (active) and inactive.
For `CCOC(=O)c1ccc(I)cc1`, the Potency entry in assay [1], in assay [6], in assay [7], in [8], in [9] and in assay [10] was “inactive” each time. Moreover, the Potency entry in [11], in [12], in assay [19], in assay [13] and in assay [16] was “inactive” in each case. Further, the Potency in assay [17], in assay [5] and in assay [20] was 35 µM (active) throughout. Besides, the max response in assay [4] is -24.8% (inactive).

The values are drawn from PubChem BioAssay (Tox21).
